# In PubChem BioAssay:
# The source made the active and inactive calls.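 The calls were made as follows, unless noted: active = inhibition of the reporter signal at or above 50%; inactive = inhibition below 50%.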
# How the values were obtained:
# [1] = inhibitors of TNFa-induced NFkB p65 translocation, primary screen, imaging, HUVEC, MLSMR starter and 10KST1 sets (AID 438;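 active = inhibition above 20% together with a positive visual image hit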;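 also: compound added about 3h40 before a 20 min TNFalpha stimulation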;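 as to inhibition: signal is the nuclear over cytoplasmic p65 intensity ratio per well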); conditions: HUVEC TNFa-induced p65 nuclear translocation; cell count: measured here: nuclei count (cytotoxicity indicator), at 2.08 µM; inhibition: at 2 µM, stronger effect = higher value, 0% TNFa-plus-vehicle, 100% no-TNFa wells
# [2] = inhibitors of mutant huntingtin aggregation, primary screen, imaging, exon1htt(103Q)mCFP cells, high-content imaging (AID 483;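 active = visual image review flags a hit and inhibition of aggregation exceeds 20%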;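 also: compound exposure lasted 3 days before fixation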;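 as to nuclei count: percent of the per-plate median nuclei count of sample wells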); conditions: exon1htt(103Q)mCFP cell line, aggregate imaging, at 2 µM; inhibition of aggregation: stronger effect = higher value; nuclei count: measured here: cell count, toxicity
# [3] = inhibitors of E-selectin induction by TNFa, primary screen, imaging, HUVEC, immunofluorescence, MLSMR starter and 10KST1 sets (AID 487;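 active = visually confirmed hit in the image check and inhibition above 20%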;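 as to inhibition: signal is fraction of cell area covered by stained E-selectin grains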;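 as to nuclei count: 100% = median nuclei count of all wells on the same plate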); conditions: HUVEC TNFalpha-induced E-selectin immunofluorescence imaging, at 2 µM; inhibition: stronger effect = higher value; nuclei count: measured here: cell number, toxicity
# [4] = molecular target: Voltage-gated potassium channel subunit beta-2 (Rattus norvegicus) (UniProt P62483); assay: KvBeta enzyme negative modulators, primary screen, biochemical, NADPH fluorescence (AID 622;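 active = fluorescence slope higher than the sample average by over 3 SD, cut at about -0.22 in these data, passing the limit was not always enough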;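 also: slope of raw intensity against log time taken from 70 to 1610 s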); conditions: recombinant KvBeta, 4-cyanobenzaldehyde reduction, at 10 µM, stronger effect = higher value
# [5] = molecular target: Voltage-gated potassium channel subunit beta-2 (Rattus norvegicus) (UniProt P62483); assay: KvBeta positive modulators, primary screen, biochemical, NADPH fluorescence (AID 623;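 active = NADPH fluorescence slope more negative than the mean of all samples by about 3 SD, 99.7% confidence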;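 also: fluorescence intensity change per second fitted from 20 to 320 s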); conditions: Recombinant KvBeta, NADPH fluorescence decrease slope, 10 min; at 10 µM; stronger effect = lower value
# [6] = molecular target: Alpha-2C adrenergic receptor (Homo sapiens) (UniProt P18825); assay: modulators of alpha2C/GIRK thallium flux, primary screen, cell-based, HEK293 alpha2C/GIRK1/2 (AID 624;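 active = fluorescence slope after compound addition differing from the mean of all screened samples at 99.7% confidence, in either direction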;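 also: slope of fluorescence ratio to pre-addition baseline per second over 15 to 24 s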); conditions: thallium flux BTC fluorescence, at 10 µM, actives lie on both sides
# [7] = inhibitors of Sendai virus-induced IRF3 signaling, primary screen, TLR/RLR signaling modifier project, cell-based, Sendai virus stimulus, luciferase, 10K MLSCN set (AID 602276;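 active = inhibition at or above 50% at 10 µM; inactive = inhibition below 50%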;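 also: firefly luciferase from ISG56 promoter only with Renilla not read in this screen; 0% = Sendai virus plus DMSO and 100% = medium plus DMSO without virus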); conditions: HEK293 RL24 IRF3 luciferase reporter, at 10 µM, stronger effect = higher value
# [8] = inhibitors of poly I:C-induced TLR3 signaling, primary screen, cell-based, poly I:C stimulus, luciferase, 10K MLSCN set (AID 602277); conditions: HEK293-TLR3 RL24 IRF3 luciferase reporter, at 10 µM, stronger effect = higher value
# Voltage-gated potassium channel subunit beta-2 (Rattus norvegicus), sequence (P62483 whole entry, looked up): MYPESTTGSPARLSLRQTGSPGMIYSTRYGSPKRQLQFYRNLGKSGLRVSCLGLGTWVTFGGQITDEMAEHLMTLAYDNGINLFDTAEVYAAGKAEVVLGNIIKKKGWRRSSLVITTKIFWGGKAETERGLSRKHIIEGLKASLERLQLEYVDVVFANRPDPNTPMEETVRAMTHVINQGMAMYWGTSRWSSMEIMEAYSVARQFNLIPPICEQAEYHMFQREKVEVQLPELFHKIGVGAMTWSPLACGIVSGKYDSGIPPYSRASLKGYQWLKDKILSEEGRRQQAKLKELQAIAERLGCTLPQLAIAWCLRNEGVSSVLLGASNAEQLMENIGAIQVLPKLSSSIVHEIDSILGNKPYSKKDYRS
# Alpha-2C adrenergic receptor (Homo sapiens), sequence (P18825 whole entry, looked up): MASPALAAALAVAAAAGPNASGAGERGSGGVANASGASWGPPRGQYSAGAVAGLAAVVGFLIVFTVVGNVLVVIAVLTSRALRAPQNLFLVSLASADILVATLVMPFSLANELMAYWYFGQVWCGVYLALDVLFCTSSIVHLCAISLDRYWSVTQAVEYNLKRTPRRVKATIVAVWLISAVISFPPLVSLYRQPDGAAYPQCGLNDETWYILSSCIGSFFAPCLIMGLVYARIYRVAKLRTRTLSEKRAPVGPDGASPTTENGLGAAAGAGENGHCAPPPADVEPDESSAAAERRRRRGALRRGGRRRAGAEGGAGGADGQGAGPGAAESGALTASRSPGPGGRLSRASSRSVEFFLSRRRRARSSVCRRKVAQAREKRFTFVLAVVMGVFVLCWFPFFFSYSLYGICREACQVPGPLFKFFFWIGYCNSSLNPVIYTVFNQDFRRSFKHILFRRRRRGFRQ
SMILES,cell count [1],inhibition [1],inhibition of aggregation [2],nuclei count [2] [%],inhibition [3],nuclei count [3] [%],fluorescence slope [4],NADPH fluorescence slope [5],slope [6],inhibition [7],inhibition [8]
CCc1ccc(CNCc2cccnc2)cc1,273,-1.6% (inactive),18% (inactive),101,-19.3% (inactive),116,-0.464 (inactive),-3e-05 (inactive),0.00429 (inactive),3.34% (inactive),18.6% (inactive)
Nc1cc(CN2C(=O)c3ccccc3C2=O)cc(Cl)c1O,451,-1.8% (inactive),14.9% (inactive),100,-74.6% (inactive),159,-0.401 (inactive),-5.2e-05 (inactive),0.00582 (inactive),12.8% (inactive),36.4% (inactive)
CN1/C(=C\C(=O)C(F)F)C(C)(C)c2ccccc21,296,3.5% (inactive),-24% (inactive),104,17.2% (inactive),116,-0.504 (inactive),1.6e-05 (inactive),0.00399 (inactive),20.8% (inactive),17.4% (inactive)
CCOC(=O)c1ccccc1NC(=O)CSc1nccn1C,436,9.7% (inactive),-23.9% (inactive),108,-32.6% (inactive),108,-0.465 (inactive),-0.000118 (inactive),0.00604 (inactive),8.57% (inactive),19.3% (inactive)
C=COCCNC(=O)Nc1ccc(Cl)c(Cl)c1,387,-7% (inactive),4.5% (inactive),101,-170% (inactive),119,-0.348 (inactive),-4.7e-05 (inactive),0.00498 (inactive),-35.4% (inactive),-41.6% (inactive)
CC(C)c1nnc(NC(=O)C2CCCCC2)s1,571,-5.2% (inactive),22.8% (inactive),40.4,20.2% (inactive),76.2,-0.421 (inactive),-6.4e-05 (inactive),0.00517 (inactive),-16.4% (inactive),-54.8% (inactive)
CC(=O)c1cnc2cc(-c3ccccc3)nn2c1C,283,7.2% (inactive),26.1% (inactive),84.2,-84.1% (inactive),97.5,-0.343 (inactive),-5.4e-05 (inactive),0.00763 (inactive),-65.5% (inactive),-115% (inactive)
Cc1nc(NC(=O)c2ccccc2)sc1-c1csc(NCc2ccco2)n1,301,-2.4% (inactive),0% (inactive),121,-13% (inactive),113,-0.185 (inactive),-1.9e-05 (inactive),0.0038 (inactive),5.26% (inactive),-13.8% (inactive)
CCN(CC)S(=O)(=O)N1CCC(C(=O)NC2CCCc3ccccc32)CC1 (centres undefined),690,5.7% (inactive),-6.5% (inactive),95,-8.8% (inactive),116,-0.49 (inactive),8.8e-05 (inactive),0.00498 (inactive),-11.5% (inactive),-8.15% (inactive)
CCCCC(NS(=O)(=O)c1ccc(OC)cc1)C(=O)O (centres undefined),386,8.8% (inactive),-16.5% (inactive),108,-31.9% (inactive),118,-0.448 (inactive),-4e-05 (inactive),0.0033 (inactive),7.54% (inactive),39% (inactive)
COC(=O)c1cc(-c2c(C)oc3cc(O)ccc3c2=O)c(C)o1,609,-2.2% (inactive),-24% (inactive),114,-117% (inactive),167,-0.129 (active),2.7e-05 (inactive),0.0074 (inactive),4.96% (inactive),1.06% (inactive)
C=CCOC(=O)COc1ccc2c(C)c(C)c(=O)oc2c1C,373,-3.6% (inactive),-9.6% (inactive),102,-22.7% (inactive),105,-0.608 (inactive),-5.7e-06 (inactive),0.00552 (inactive),-3.09% (inactive),3.78% (inactive)
CCOC(=O)c1cc(CC)sc1NC(=O)CCC(=O)O,415,-3.2% (inactive),3% (inactive),99.8,-75.3% (inactive),109,-0.433 (inactive),-4.9e-06 (inactive),0.00617 (inactive),22% (inactive),26.5% (inactive)
CCCN(CCC)S(=O)(=O)c1ccc(NS(C)(=O)=O)cc1,399,3.4% (inactive),-3% (inactive),108,-126% (inactive),107,-0.391 (inactive),1e-05 (inactive),0.00362 (inactive),6.07% (inactive),12.8% (inactive)
O=C(NCCCN1CCCC1=O)c1ccc2c(=O)n(Cc3ccco3)c(=S)[nH]c2c1,653,-16.6% (inactive),-35.1% (inactive),74,-69.5% (inactive),101,-0.572 (inactive),2.7e-05 (inactive),0.00624 (inactive),0.725% (inactive),-15.6% (inactive)
O=C(CSc1nc2ccsc2c(=O)n1NC(=O)c1ccccc1)Nc1nccs1,414,3.2% (inactive),4% (inactive),98.2,-134% (inactive),101,-0.342 (inactive),-7e-06 (inactive),0.00492 (inactive),-7.17% (inactive),0.179% (inactive)
CC(C)=CC(=O)N1CCCc2ccccc21,308,-2.8% (inactive),-5.5% (inactive),84.6,3.3% (inactive),96.7,-0.606 (inactive),-2.8e-05 (inactive),0.00337 (inactive),16.7% (inactive),17% (inactive)
CN(C(=O)COc1cc(=O)n(C)c2ccccc12)c1ccc(Br)cc1,389,71.5% (active),2.9% (inactive),104,-178% (inactive),142,-0.513 (inactive),-1.3e-05 (inactive),0.00662 (inactive),6.78% (inactive),45.9% (inactive)
Cc1nc2ccc(NC(=O)NCc3ccco3)cc2s1,359,-2.2% (inactive),21.2% (inactive),100,-15.3% (inactive),82.3,-0.338 (inactive),5e-06 (inactive),0.00475 (inactive),-22.3% (inactive),-83.4% (inactive)
CCCCOCP(=O)(CCCC)COCCCC,369,0% (inactive),8.7% (inactive),88.5,-35.3% (inactive),100,-0.459 (inactive),-8.4e-05 (inactive),0.00748 (inactive),11.3% (inactive),22% (inactive)
CCOC(=O)c1c(C)[nH]c(C(=O)Cn2c(=O)c3c(ncn3CC)n(Cc3ccccc3)c2=O)c1C,752,4% (inactive),8.3% (inactive),88.5,-32.2% (inactive),127,-0.29 (inactive),-3.2e-05 (inactive),0.00419 (inactive),15.3% (inactive),24.5% (inactive)
COc1ccc(C2N(C(=O)c3ccccc3)CCN2C(=O)c2ccccc2)cc1,488,-13.6% (inactive),-2.8% (inactive),71.9,-13.7% (inactive),92.4,-0.427 (inactive),-7.3e-05 (inactive),0.00622 (inactive),7.08% (inactive),24.3% (inactive)
COc1ccc(NC(=O)CCS(=O)(=O)c2ccc(OC)cc2)cc1,401,-2.5% (inactive),20.3% (inactive),84.3,-24% (inactive),101,-0.539 (inactive),-8.1e-06 (inactive),0.00539 (inactive),-3.69% (inactive),-1.71% (inactive)
CC1(CC(=O)O)C(=O)N=C2C=CC=CN21 (centres undefined),489,-10.7% (inactive),17.4% (inactive),77.5,12.8% (inactive),97.8,-0.318 (inactive),2.3e-05 (inactive),0.0089 (inactive),19.8% (inactive),22.1% (inactive)
COC(=O)CCn1nnc(-c2cccs2)n1,547,-6.8% (inactive),7.6% (inactive),110,-34.8% (inactive),96,-0.598 (inactive),-5.1e-05 (inactive),0.00439 (inactive),-2.1% (inactive),-22% (inactive)
Cc1nnc(SCC(=O)NCc2ccccc2)s1,513,-11.9% (inactive),27.7% (inactive),78.7,10.5% (inactive),120,-0.447 (inactive),-2.7e-05 (inactive),0.00344 (inactive),1.7% (inactive),30.9% (inactive)
Cc1ccc(-c2cc3nc4c(c(=O)n3[nH]2)CCCC4)cc1,663,-11% (inactive),-8.5% (inactive),73.1,-69.9% (inactive),119,-0.454 (inactive),1.7e-05 (inactive),0.00436 (inactive),-9.26% (inactive),-48.6% (inactive)
O=C(Nc1ccc2nc(-c3cccs3)[nH]c2c1)c1ccco1,334,-0.7% (inactive),23% (inactive),78.8,-132% (inactive),119,-0.429 (inactive),-7.7e-05 (inactive),0.00445 (inactive),-35.6% (inactive),-87.4% (inactive)
COc1ccc(N2C(N)=C(C#N)C(c3cccnc3)C3=C2CC(C)(C)CC3=O)cc1 (centres undefined),446,-7.5% (inactive),-1.2% (inactive),97.7,-1.3% (inactive),104,-0.461 (inactive),-0.000329 (inactive),0.00535 (inactive),37.2% (inactive),38.7% (inactive)
